The assay relates to Vero E6 infected with SARS-CoV-2. Description: morphology score (similarity to uninfected cells); higher = more like uninfected cells. As to conditions: 24 h.
In the case of `C=C(C)[C@H]1CN[C@H](C(=O)O)[C@H]1CC(=O)O` [kainic-acid] (10 µM), the morphology score amounted to 0.338.
As for `c1ccc2c(CC3=NCCN3)cccc2c1` [naphazoline] (10 µM), the morphology score was 0.146.
The same measure for `Cc1ccc(C23CNCC2C3)cc1` (stereo not given) [bicifadine] (10 µM): 0.0287; for `C#Cc1cncc([C@@H]2CCCN2C)c1` [altinicline] (10 µM): 0.0585; for `CN1CCc2cc3c(cc2[C@H]1[C@@H]1OC(=O)c2c1ccc1c2OCO1)OCO3` [bicuculline-(+)] (10 µM): -0.0434.
Regarding `COc1cc2nc(C3CC3)nc(N3CCN(c4ccccc4OC)CC3)c2cc1OC` (0.833333 µM), the morphology score is 0.157.
In the case of `C[N+](C)(C)CCCCCNCC12CC3CC(CC(C3)C1)C2` (10 µM) it was -0.0308; in that of `Cn1c(=O)c(F)c(Nc2ccc(I)cc2F)c2c(=O)n(C[C@@H](O)CO)cnc21` (0.833333 µM), -0.0443; in that of `N#CC(Cc1ccc(O)cc1)c1ccc(O)cc1` (stereo not given) [diarylpropionitrile] (10 µM), 0.138.
On to `O=C(O)c1cc(O)c2c(c1)C(=O)c1cccc(O)c1C2=O` [rhein] (10 µM), for which the morphology score worked out at 0.272.
Turning to `O=C1OC2(c3ccc(O)cc3Oc3cc(O)ccc32)c2ccccc21` [fluorescein] (10 µM), the morphology score turned out to be 0.0519.
In turn, `COc1ccc(NC(=O)c2ccc(-c3ccc(-c4noc(C)n4)cc3C)cc2)cc1OCCN(C)C` (0.833333 µM) yielded a morphology score of 0.282.
As to `CC1(C)O[C@@H]2[C@@H](CO[C@@]3(COS(N)(=O)=O)OC(C)(C)O[C@@H]23)O1` [topiramate] (10 µM), the morphology score came out at 0.00625.
`CNCc1cc(-c2ccccc2F)n(S(=O)(=O)c2cccnc2)c1` [vonoprazan] (10 µM) showed a morphology score of 0.00653.
With `c1ccc2c(c1)OC[C@H](CNCCCOc1ccc3c(c1)OCO3)O2` [osemozotan] (10 µM), the morphology score worked out at 0.0986.
In the case of `C[C@@]1(C(=O)O)NCCc2cc(O)c(O)cc21` [salsolinol-1-carboxylic-acid] (10 µM) it was -0.0436.
`CCn1cc(C(=O)O)c(=O)c2cc3c(cc21)OCO3` [oxolinic-acid] (10 µM): the morphology score was found to be 0.162.
The same measure for `Cc1ncc([N+](=O)[O-])n1CC(O)CN1CCOCC1` (stereo not given) [morinidazole] (10 µM): 0.12; for `CCCCC[C@H](O)/C=C/[C@H]1[C@H](O)CC(=O)[C@@H]1CCCCCCC(=O)O` [alprostadil] (10 µM): 0.11; for `CCNC(=O)CCC/C=C\C[C@@H]1[C@@H](/C=C/[C@@H](O)CCc2ccccc2)[C@H](O)C[C@@H]1O` [bimatoprost] (10 µM): 0.0397.
`Oc1ccc2c3c1O[C@H]1c4[nH]c5c(c4C[C@@]4(O)[C@@H](C2)N(CC2CC2)CC[C@]314)C[C@@]1(O)[C@H]2Cc3ccc(O)c4c3[C@@]1(CCN2CC1CC1)[C@H]5O4` [nor-binaltorphimine] (10 µM) had a morphology score of -0.0703.
`CCCCCCCCCCCCCCCC(=O)OC[C@H](O)[C@H]1OC(=O)C(O)=C1O` [L-ascorbyl-6-palmitate] (10 µM): the morphology score is -0.0423.
`CNCCN(C)Cc1c[nH]nc1-c1ccc(O[C@H]2C[C@H](OCCC3CCOCC3)C2)cc1` (10 µM) returned a morphology score of -0.0509.
In turn, `C=CC(=O)Nc1cc(Nc2nccc(-c3cn(C)c4ccccc34)n2)c(OC)cc1N(C)CCN(C)C` [osimertinib] (10 µM) returned a morphology score of -0.27.
In the case of `O=Nc1c(-c2c(O)[nH]c3ccccc23)[nH]c2ccccc12` [indirubin-3-monoxime] (0.833333 µM) it was 0.00718.
The compound `O=C(Nc1cccc(Cl)c1)Nc1ncc(CCNc2ncnc3ccsc23)s1` (10 µM) gave a morphology score of 0.393.
Turning to `N[C@@H](Cc1c[nH]c2ccc(O)cc12)C(=O)O` [5-hydroxytryptophan] (10 µM), the morphology score turned out to be 0.197.
As to `O=C1NCCNC1c1cccs1` (stereo not given) [tenilsetam] (10 µM), the morphology score worked out at 0.095.
Take `O=C(OCCN1CCOCC1)c1cccnc1Nc1cccc(C(F)(F)F)c1` [morniflumate] (10 µM): the morphology score was determined as 0.0767.
Consider `CC(=O)Nc1ccc(C(=O)Nc2ccccc2N)cc1` [tacedinaline] (0.833333 µM), for which the morphology score is -0.0863.
`CN1CCN(c2nc3ccccc3nc2Cl)CC1` (10 µM) registered a morphology score of 0.162.
Take `C[C@@H]1C[C@H]2[C@@H]3C[C@H](F)C4=CC(=O)C=C[C@]4(C)[C@@]3(F)[C@@H](O)C[C@]2(C)[C@@]1(O)C(=O)COC(=O)C(C)(C)C` [flumethasone-pivalate] (10 µM): the morphology score was 0.324.
In the case of `Clc1ccc2c(c1)CCc1cccnc1C2=C1CCNCC1` [desloratadine] (10 µM), the morphology score was 0.351.
Turning to `CCCCC1=NC2(CCCC2)C(=O)N1Cc1ccc(-c2ccccc2-c2nnn[nH]2)cc1` [irbesartan] (10 µM), the morphology score came out at 0.0469.
Consider `O=C(NCCCN1CCC2(CC1)OCc1ccccc12)[C@H]1CCCN1Cc1ccccc1` (10 µM), for which the morphology score was 0.505.
The compound `CCc1ccc(C(=O)C(C)CN2CCCCC2)cc1` (stereo not given) [eperisone] (10 µM) had a morphology score of 0.374.
`CC(C(=O)O)c1ccc2c(c1)CC(=O)c1ccccc1S2` (stereo not given) [zaltoprofen] (10 µM): the morphology score was found to be 0.241.
Turning to `COc1ccc(C(=O)c2c(C)n(CCN3CCOCC3)c3cc(I)ccc23)cc1` (10 µM), the morphology score amounted to 0.116.
Regarding `OCCN1CCN(CC/C=C2/c3ccccc3Sc3ccc(Cl)cc32)CC1` [zuclopenthixol] (0.833333 µM), the morphology score stood at 0.0109.
The same measure for `C[N+]1(C)CCC(=C(c2ccccc2)c2ccccc2)CC1` [diphemanil] (10 µM): -0.00596.

The values above are taken from the supplement of paper PMC13380429.
